Results on 24 compounds are retold here after PubChem BioAssay.

The source made the active and inactive calls.

Tested on in one assay: not listed separately
As to the kind of experiment: S. cerevisiae growth modulation with rapamycin, primary screen, strain BY4716, OD600, 96 h (AID 1091). Note: test concentration not given here. To be noted: higher = more signal, called active from +8 up or from −8 down.
Turning to `COc1ccc([Si](C)(C)[C@H]2[C@H](CCn3cc([C@H](O)c4ccccc4)nn3)O[C@@]3(C(=O)N(Cc4ccc(N5C(=O)c6cccc7cccc5c67)cc4)c4ccccc43)[C@@H]2C)cc1`, the z-score is 2.55 (inactive). On the same count and under the same terms, in the case of `C[N+](C)(C)CCCC[C@@H]1NC(=O)[C@H]2C[C@@H](C(=O)NCCCCCCN)[C@@H](c3ccc(O)cc3)N2C1=O` it was 1.13 (inactive); in that of `O[C@@H](Cc1ccccc1)[C@@H](/C=C/C1CC1)N(CC#Cc1ccccc1)Cc1cccc(Cl)c1`, -0.0243 (inactive). On the same count and under the same terms, the result for `CCOC(=O)C[C@H]1[C@H](OC(=O)c2ccccc2-c2ccccc2)[C@@H](NC(=O)c2ccc(-c3ccccc3)cc2)c2cc(OCCCO)ccc2N1C(=O)c1ccc2ccccc2n1` reads 0.723 (inactive); that for `CN(C)c1ccc(C(O)C2C=CC3C(=O)N(c4ccccc4)C(=O)C3N2Nc2ccc([N+](=O)[O-])cc2)cc1` (centres undefined), 2.39 (inactive).

Regarding `COC(=O)[C@@]1(Cc2ccc(OC)cc2)[C@H]2c3cc(C(=O)N4CCCC4)n(Cc4c(-c5ccccc5)noc4C)c3C[C@H]2CN1C(=O)c1ccccc1`, the z-score is 1.77 (inactive). For the compound `COc1ccc(-c2nc(-c3ccccc3)c3c(c2C)CO[Si]3(C(C)C)C(C)C)cn1`, the z-score was -0.0892 (inactive). In the case of `O=C1O[C@@H](c2ccccc2)[C@@H](c2ccccc2)N2[C@@H](c3ccc(O)cc3)[C@]3(C(=O)Nc4ccc(C#CC5=CCCCC5)cc43)[C@@H](C(=O)NC[C@H](O)c3ccccc3)[C@H]12`, the z-score was 2.89 (inactive). For `CO[C@H]1O[C@H](CO)[C@@H](OC(=O)Nc2ccccc2-c2ccccc2)[C@H](OC(=O)Nc2ccc3c(c2)OCO3)[C@H]1OC(=O)Nc1ccc2c(c1)OCO2`, the z-score is 7.32 (inactive). Take `COC(=O)[C@@]1(Cc2ccc(F)cc2)[C@H]2c3cc(C(=O)N4CCCC4)n(CCN4CNCC4=O)c3C[C@H]2CN1C(=O)c1ccccc1`: the z-score was 0.316 (inactive). The same measure, in the same setting: the result for `CN(C)CCCNC(=O)[C@@H]1c2ccccc2C(=O)N(Cc2ccccc2Cl)[C@H]1c1ccc(CO)cc1` reads -1.04 (inactive).

In a further assay the target is Torsin-1A-interacting protein 2 (Homo sapiens) (UniProt Q8NFQ8). Kind of assay: LULL1 binders on small-molecule microarray, primary screen, cell lysate, human LULL1 lysate, 635/667 nm fluorescence (AID 1092).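 Note: probe is lysate of COS7 cells overexpressing human LULL1; score merges per-feature 667 nm fluorescence with signal-to-noise.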 Particulars: hLULL1 lysate binding, 635 nm fluorescence, higher = more signal.
Torsin-1A-interacting protein 2 (Homo sapiens), sequence (Q8NFQ8 whole entry, looked up): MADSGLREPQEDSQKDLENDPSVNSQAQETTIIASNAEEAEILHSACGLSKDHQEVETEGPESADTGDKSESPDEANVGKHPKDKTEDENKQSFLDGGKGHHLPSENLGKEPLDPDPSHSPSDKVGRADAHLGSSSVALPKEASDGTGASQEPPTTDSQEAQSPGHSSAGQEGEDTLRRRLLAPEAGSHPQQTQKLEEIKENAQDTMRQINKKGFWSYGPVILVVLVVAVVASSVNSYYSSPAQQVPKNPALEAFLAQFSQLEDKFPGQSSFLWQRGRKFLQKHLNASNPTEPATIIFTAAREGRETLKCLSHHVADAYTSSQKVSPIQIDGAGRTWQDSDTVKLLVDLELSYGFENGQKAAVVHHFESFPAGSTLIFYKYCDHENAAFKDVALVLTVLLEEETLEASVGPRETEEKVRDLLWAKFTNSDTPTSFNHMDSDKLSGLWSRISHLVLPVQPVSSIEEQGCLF
Take `COc1cc2c(cc1O)C(C)N(Cc1ccc([N+](=O)[O-])o1)CC2` (centres undefined): the composite z-score was 1.74. On the same count and under the same terms, the result for `COCCOC(=O)N1C(=O)[C@@]2(c3cc(C#Cc4ccc(OC)cc4)ccc31)[C@H](c1ccc(O)cc1)N1[C@H](c3ccccc3)[C@H](c3ccccc3)OC(=O)[C@H]1[C@@H]2C(=O)N1CCCCCCC1` reads 1.46. Compound `COc1ccc([Si](C)(C)[C@@H]2[C@@H](CC(=O)N(CCO)Cc3ccccc3)O[C@]3(C(=O)N(Cc4cccc(N5C(=O)c6cccc7cccc5c67)c4)c4ccccc43)[C@H]2C)cc1` registered a composite z-score of 0.36. Still for that read-out and setting: the result for `Cc1ccc(S[C@]2(C(=O)O)CC(=O)N(Cc3ccccc3Cl)[C@@H]2c2ccc(CO)cc2I)cc1` reads 0.198. Still for that read-out and setting: in the case of `COC(=O)C1=CC(CCCO)=CC(C2CC2)N(C)C=C1C(=O)OC` (centres undefined) it was 2.79; in that of `COCCOC(=O)N1C(=O)[C@@]2(c3cc(C#CCC(C(=O)OC)C(=O)OC)ccc31)[C@H](C(=O)N1CCc3cc(OC)c(OC)cc3C1)[C@H]1C(=O)O[C@H](c3ccccc3)[C@H](c3ccccc3)N1[C@@H]2c1ccc(OCCO)cc1`, 2.73. On the same count and under the same terms, in the case of `COc1ccc([Si](C)(C)[C@H]2[C@H](CCO)O[C@@]3(C(=O)N(Cc4cccc(N5C(=O)COc6ccccc65)c4)c4ccccc43)[C@@H]2C)cc1` it was 0.795; in that of `CN(C)CCCNC(=O)[C@@]1(C)c2ccccc2C(=O)N(Cc2ccccc2)[C@H]1c1ccc(CO)cc1`, 2.82; in that of `COC(=O)c1c2oc(c1C(=O)OC)C(=O)N(Cc1ccccc1)Cc1cn(nn1)C[C@H](Cc1ccccc1)NC(=O)N[C@H](CO)CC2`, 1.69. On to `[N-]=[N+]=NCc1ccccc1[C@H]1OC(c2ccc(OCCCO)cc2)=N[C@@]1(CCS(=O)(=O)c1ccccc1)C(=O)N1CCCCC1`, for which the composite z-score stood at 3.34. The same measure, in the same setting: in the case of `O=C(CS)NCCCCCNC(=O)[C@@H]1C[C@@H]2C(=O)N3CCC[C@H]3C(=O)N2[C@@H]1c1cccc(OCCO)c1` it was 2.74; in that of `COCCOC(=O)N1C(=O)[C@@]2(c3cc(C#CCCO)ccc31)[C@H](C(=O)Nc1nc3ccccc3s1)[C@H]1C(=O)O[C@H](c3ccccc3)[C@H](c3ccccc3)N1[C@@H]2c1ccccc1OCCO`, 2.81; in that of `C[C@@H]1NC(=O)[C@@]23C(=O)N[C@@H](Cc4ccccc4)C2[C@H](C)[C@@]2(C)O[C@H]2C3/C=C/C/C=C\CNC(=O)[C@@H]2CCCN2C1=O` (some centres undefined), -0.516.
